Experimental findings from PubChem BioAssay are described below.

Molecules are shown by their SMILES. The source made the active and inactive calls.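 How the source made its calls: active means inhibition above the hit cutoff set in the earlier primary screen (cut at about 27% in these data); inactive means the rest.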

Sequence of Protein phosphatase methylesterase 1 (Homo sapiens) (Q9Y570 whole entry, looked up): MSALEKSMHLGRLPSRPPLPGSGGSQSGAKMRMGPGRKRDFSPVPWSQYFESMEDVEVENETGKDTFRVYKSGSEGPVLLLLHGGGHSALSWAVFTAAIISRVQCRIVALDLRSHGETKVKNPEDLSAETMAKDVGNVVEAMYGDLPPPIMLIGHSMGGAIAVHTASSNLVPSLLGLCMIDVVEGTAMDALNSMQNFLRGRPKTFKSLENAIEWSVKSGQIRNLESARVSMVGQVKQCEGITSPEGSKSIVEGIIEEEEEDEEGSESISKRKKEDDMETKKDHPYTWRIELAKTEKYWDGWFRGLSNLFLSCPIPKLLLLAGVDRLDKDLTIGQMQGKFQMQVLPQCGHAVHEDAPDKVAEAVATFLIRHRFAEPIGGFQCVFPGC

The test addresses Protein phosphatase methylesterase 1 (Homo sapiens) (UniProt Q9Y570). The test is described as follows: human PME-1 methylesterase inhibition confirmation – biochemical, fluorescence polarization, FP-Rh probe, triplicate (AID 2171).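 Further: 0% = enzyme with DMSO and 100% = wells lacking PME-1.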 Particulars: recombinant PME-1, FP-Rh probe fluorescence polarization; at 5.9 µM; stronger effect = higher value. For orientation: In fluorescence polarisation assays a small probe gives low polarisation when free and higher when bound to something large.
As a reminder, the inhibition is the drop in the measured response relative to a control, in per cent. For `CC1=Nc2ccccc2/C1=C/c1sc(=N)n(-c2nccs2)c1O`, the inhibition was 40.4% (active).

Turning to `Oc1ccccc1C1Nc2cccc3cccc(c23)N1`, the inhibition is 24.4% (inactive).

For `CCc1nnc(NC(=O)c2sc3nc4cc(C)ccc4cc3c2N)s1`, the inhibition was 31.8% (active).

Regarding `CCCCNc1c2c3c(cccc3n(C)c1=O)C(=O)c1ccccc1-2`, the inhibition is 71.1% (active).

With `CCOC(=O)c1sc(N/N=C/c2cc(Br)c(O)c(OC)c2)nc1C`, the inhibition is 21.6% (inactive).

For `CCOc1ccc(NC(=S)Nc2ccc3nsnc3c2)cc1`, the inhibition is 24.1% (inactive).

With `O=c1[nH]c(C2CCCN(S(=O)(=O)c3ccccc3)C2)nc2c1nnn2Cc1ccccc1` (centres undefined), the inhibition is 22.6% (inactive).

Take `CC(=O)N1CCN(c2ccc(NC(=S)NC(=O)COc3ccc(C(C)(C)C)cc3)cc2)CC1`: the inhibition is 26.1% (inactive).

`COc1ccc(Br)cc1CNc1ccc(O)cc1`: the inhibition was 9.35% (inactive).

Take `COc1ccc2c(c1)CC/C(=C\Nc1ccc3c(c1)OCO3)C2=O`: the inhibition is 36.9% (active).

For `O=C1CN(C(=O)c2ccccc2F)C(c2ccccc2)c2cc(F)ccc2N1` (centres undefined), the inhibition was 16.4% (inactive).

Regarding `Oc1ccc(C2Nc3cccc4cccc(c34)N2)c(O)c1`, the inhibition is 21.4% (inactive).

Consider `CCCCC(=Nc1ccc(N)cc1)C1=C(O)C(C(=O)OC)C(C)(C)CC1=O` (centres undefined), for which the inhibition was 13.4% (inactive).

As for `COc1cccc(-c2nnc(Nc3nc4c(F)cccc4s3)o2)c1`, the inhibition is 46.2% (active).

Turning to `Cc1cc(C)c(NC(=O)COC(=O)c2cccc3c2C(=O)c2ccccc2C3=O)c(C)c1`, the inhibition was 42.1% (active).

`CCCCN(C)CCCNC(=O)c1cn(CC)c2ccc(S(=O)(=O)N3CCc4ccccc4C3)cc2c1=O`: the inhibition was 53.6% (active).

For the molecule `Cc1nn(-c2ccccc2)c2ncc(C(=O)c3cc(Cl)ccc3O)cc12`, the inhibition is -5.34% (inactive).

With `O=c1cc(-c2ccccc2Cl)oc2c(NS(=O)(=O)c3cc(Cl)cc(Cl)c3O)ccc(O)c12`, the inhibition was 47.1% (active).

In the case of `Cc1ccc2nc(-c3sc4nc(C)cc(C)c4c3N)[nH]c2c1`, the inhibition is 18.2% (inactive).

`COc1ccc(OC)c(-c2c3cc(O)c(=O)cc-3oc3cc(O)c(O)cc23)c1`: the inhibition is 169% (active).

On to `Fc1ccc2nc(Nc3nc4cc5c(cc4s3)OCO5)sc2c1`, for which the inhibition is 2.53% (inactive).

For `CCCCCCn1c(=O)[nH]c2nc3cc(N)ccc3nc2c1=O`, the inhibition is 37.6% (active).

In the case of `CC(C)=CCc1cc2c(=O)c3c(O)c4c(cc3oc2c(O)c1O)OC(C)C4(C)C` (centres undefined), the inhibition was -51.2% (inactive).

Regarding `O=C(c1ccc2oc(CCCc3ccccc3)nc2c1)N1CCCC(CCCO)C1` (centres undefined), the inhibition was 23.5% (inactive).

Turning to `CC(C)=CCc1cc(-c2oc3cc(O)cc(O)c3c(=O)c2O)ccc1O`, the inhibition is 36.8% (active).

Regarding `CCC1(C)Cc2c(sc3nc(NN)n(C)c(=O)c23)CO1` (centres undefined), the inhibition was -1.24% (inactive).

With `Cc1ccc(C)c(NC(=O)COC(=O)c2cc3ccccc3oc2=O)c1`, the inhibition is 22.3% (inactive).

For the molecule `Nc1ccc2nc3c(=O)n(CCc4ccccc4)c(=O)[nH]c3nc2c1`, the inhibition is 51.2% (active).

As to `CCOc1cccc(/C=N/NC(=S)Nc2cc(S(=O)(=O)N3CCOCC3)ccc2N2CCOCC2)c1O`, the inhibition is 25.1% (inactive).

`CCNc1ccccc1CP(=O)(c1ccccc1)c1ccccc1O` (centres undefined): the inhibition is 8.88% (inactive).

As for `Cc1nc(S/C(=C/c2ccc(-c3cc(Cl)ccc3C)o2)C(=O)O)n[nH]1`, the inhibition is 26.7% (active).

`CCc1ccc2[nH]c(O)c(N=NC3=NC(=O)CS3)c2c1`: the inhibition is 44% (active).

In the case of `CCC1Sc2ccc(S(=O)(=O)CCC(=O)Nc3ccc(OC(F)(F)F)cc3)cc2NC1=O` (centres undefined), the inhibition was 17.3% (inactive).

Turning to `Cn1c(=N)n(CC(=O)c2ccc(Br)cc2)c2ccccc21`, the inhibition is 13.3% (inactive).

On to `Cc1ccc(S(=O)(=O)N2CCN(C(=O)Cn3cnc4c3c(=O)n(C)c(=O)n4C)CC2)cc1C`, for which the inhibition is 20.7% (inactive).

Take `C=CCOc1ccc(/C=N/NC(=O)c2cc3c(OC)cc(OC)cc3[nH]2)cc1`: the inhibition is 24.4% (inactive).

For `N#CC/C(N)=N/Nc1nc2ccccc2nc1Cc1ccccc1`, the inhibition was -1.36% (inactive).

Regarding `O=C(NNc1c2ccccc2nc2ccccc12)c1cccc(O)c1`, the inhibition was 36% (active).

`COc1cc(N/N=C(\C)c2ccc(O)c(C)c2)nc(-c2ccccc2)n1`: the inhibition was 27.3% (active).
